# Assay results: PubChem BioAssay (Tox21)
# Calls of active or inactive are those of the source. Calls follow the shape of the dose curve; as a rule, active = well fitted curve in the direction sought with a large enough effect in the repeat runs; inconclusive = weak or mixed curves; inactive = flat fitted curve, though single readings scatter.
# Experiment: qHTS assay to test for compound auto fluorescence at 590 nm (red) in HEK293 cells (AID 720679)
# Conditions: red autofluorescence 540/590 nm; series mostly up to 91.3 µM
# Text: National Center for Advancing Translational Sciences [NCATS]
# NIH Chemical Genomics Center [NCGC]
# U.S. Environmental Protection Agency [EPA]
# National Institutes of Environmental Health Sciences [NIEHS]
# National Toxicology Program [NTP]
# U.S. Food and Drug Administration [FDA]
# Compound auto fluorescence often interferes with screening of the compound library against various biological targets and signaling pathways. Some of these compounds may have fluorophoric properties. Such properties may interfere with the assay outputs resulting in false positives and/or negatives. To decrease such complications and ensure the compound activities are relevant in terms of biological response, the Tox21 10K compound library was screened for auto fluorescence.
# From the fluorophores used as reporter signals in our screening assays, the auto fluorescence equivalencies of compounds against three fluorophores have been evaluated: Triamterene, Fluorescein and Rose Bengal sodium for blue, green and red fluorescence, respectively. The fluorescence intensities were measured using Excitation/Emission wavelengths at 405/460nm, 485/535nm and 540/590nm for blue, green and red labels, respectively. This assay includes the red fluorescence data.
# Tox21 Assay Protocol Summary:
# 2,000 HEK293 cells in 5 uL of culture medium containing 10% dialyzed FBS per well were dispensed into black wall/clear bottom 1536-well plates using a Multidrop Combi Dispenser (Thermo Scientific). The assay plates were incubated for 4-5 hr at 37C to allow cell attachment to the well bottom, followed by the transfer of 23 nL compound or DMSO vehicle by a pintool work station (Kalypsys, San Diego, CA). After the assay plates were incubated overnight at 37C and 5% CO2, fluorescence intensities in the assay plates were measured by an Envision (PerkinElmer, Shelton, CT) plate reader using three labels for measuring blue, green and red fluorescence at […] 460, 535 and 590nm respectively.
row,Structure (SMILES),outcome
1,CC1OC(C)OC(C)O1 (stereo not given),inactive
2,CN(N=O)c1ccccc1,inactive
3,c1cc2c3c(cccc3c1)CC2,inactive
4,O=C(O)c1ccccn1,inactive
5,CCC(C)(CC)c1cc(NC(=O)c2c(OC)cccc2OC)on1,inactive
6,CCOP(=S)(OCC)Oc1cnc2ccccc2n1,inactive
7,COc1ccc2c3c1O[C@H]1[C@@H](O)C=C[C@H]4[C@@H](C2)N(C)CC[C@@]341,inactive
8,CC1C=[C-]C=C1.[C-]#[O+].[C-]#[O+].[C-]#[O+].[Mn],inactive
9,CCCN(CCC)c1c([N+](=O)[O-])cc(C(F)(F)F)cc1[N+](=O)[O-],inactive
10,O=[N+]([O-])c1ccc([As](=O)(O)O)cc1,inactive
11,CCOP(OCC)OCC,inactive
12,Cc1ccc(N)cc1Cl,inactive
13,Nc1ccc(Br)cc1,inactive
14,Oc1ccccc1Cl,inactive
15,CCCCOC(=O)c1ccccc1C(=O)OCCCC,inactive
16,CC(NC(C)(C)C)C(=O)c1cccc(Cl)c1 (stereo not given),inactive
17,CC(Oc1ccc(Cl)cc1Cl)C(=O)O (stereo not given),inactive
18,CCCCCCCCCCCC#N,inactive
19,Nc1ccc(Cc2ccc(N)cc2)cc1,inactive
20,COC(=O)NS(=O)(=O)c1ccc(N)cc1,inactive

row,Structure (SMILES),outcome
1,CN(C)N=O,inactive
2,COC(=O)c1ccccc1C(=O)OC,inactive
3,C#CC(C)(C)NC(=O)c1cc(Cl)cc(Cl)c1,inactive
4,CCC[N+](=O)[O-],inactive
5,CC(C#N)CCC#N (stereo not given),inactive
6,c1ccc(-c2ccccc2)cc1,inactive
7,O=S(=O)(c1ccc(O)cc1)c1ccc(O)cc1,inactive
8,Cn1cc(-c2ccccc2)c(=O)c(-c2cccc(C(F)(F)F)c2)c1,inactive
9,CC(C)C#N,inactive
10,CNC(=O)Oc1ccccc1OC(C)C,inactive
11,O=S(=O)(c1ccc(Cl)cc1)c1cc(Cl)c(Cl)cc1Cl,inactive
12,ClCc1cccnc1,inactive
13,O=c1[nH]c2ccccc2c(=O)o1,inactive
14,CC(C)(C)OOC(C)(C)C,inactive
15,CC(C)(Cl)Cl,inactive
16,O=NN1CCCC1,inactive
17,CN=C=S,inactive
18,[O-][Cl+2]([O-])O,inactive
19,O=[N+]([O-])c1ccc(Oc2ccc(Cl)cc2Cl)cc1,inactive
20,CC(C)(C)C(O)(CCc1ccc(Cl)cc1)Cn1cncn1 (stereo not given),inactive
